# Assay results published in PubChem BioAssay (NCATS).
# Records with an inconclusive call do not appear. Calls of active or inactive are those of the source. Unless noted, calls come from the whole dose curve; as a rule, active = well fitted inhibition curve with a large enough effect; inconclusive = small, poorly fitted or top-dose-only effect; inactive = no such curve, though single readings can be large or run the other way.
# Columns and labels:
# [1] = qHTS profiling of the MIPE4 collection as inhibitors of Plasmodium falciparum (HB3) proliferation (AID 743347; call rule not given here;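 note: plate controls were DMSO vehicle wells for no effect and artemisinin wells for full effect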); details: P. falciparum HB3 in erythrocytes, SYBR Green DNA, 72 h; at 28.5 µM (top of the series) unless noted
# Summary of the method: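 Parasite DNA was quantified by SYBR Green I fluorescence (ex 485, em 535 nm) after overnight lysis in saponin/Triton buffer at room temperature. Cultures at 0.3% parasitemia and 2.5% hematocrit were first exposed to compound for 72 h at 37 C; signals were normalised to artemisinin (0.29 uM) and vehicle wells.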
# [2] = Cell Proliferation Assay Versus the ED40515 IL2 Dependent ATL cell lines (AID 1053195; calls by dose curve); details: ED40515 IL2-dependent ATL cells
# Summary of the method: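 CellTiter-Glo luminescence (15 min, RT) measured viability after 48 hours at 37C; cells were ED40515 +IL2, 1000/well, in phenol red-free RPMI with 5% FBS. Controls: DMSO and 9.2 uM bortezomib.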
# [3] = High-throughput drug toxicity screening in the BPDCN cell line Gen2.2 (AID 1224824; call rule not given here;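 note: cells exposed to compounds for 48 h before reading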); details: Gen2.2 BPDCN cells; at 45.8 µM (top of the series) unless noted
# Summary of the method: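 Readout is ATP luminescence from Gen2.2 cells after two days of drug exposure in serum-containing medium at 37 °C. Values express percent activity, with vehicle defining full signal and 9.2 uM bortezomib defining zero.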
# [4] = High-throughput drug toxicity screening in the BPDCN cell line Cal-1 (AID 1224825; call rule not given here); details: Cal-1 BPDCN cell viability, qHTS; at 45.8 µM (top of the series) unless noted
# Summary of the method: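 Percent activity derived from CellTiter-Glo luminescence, scaling DMSO to 100% and 9.2 uM final bortezomib to 0%. BPDCN Cal-1 cells (500/well, RPMI plus 10% FBS) incubated with compounds 48 hours at 37C before reading.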
# [5] = qHTS assay for measurement of the activity of small molecule inhibitors on Zika virus induced Caspase-3 activity in human iPSC derived neural progenitor cells (hNPCs) (AID 1224857); note: % of control where 0% means no effect; nearly all actives have a fitted effect of over 65% in size
# Summary of the method: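 Quantitative HTS format: human iPSC neural progenitors, 1 h compound pretreatment, ZIKV 2 FFU/cell for 6 h at 37 C. Percent inhibition derived from luminescent caspase-3/7 signal between uninfected and infected controls.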
# [6] = qHTS assay for measurement of the activity of small molecule inhibitors on Zika virus induced Caspase-3 activity in human astrocytoma cells (AID 1224859);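 note: plate controls were ZIKV-infected untreated cells for no effect and uninfected cells for full effect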
# Summary of the method: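 Readout is luminescence from Caspase-Glo 3/7 added after a 6 h ZIKV infection (2 FFU/cell) of compound-pretreated (1 h) SNB-19 cells; data expressed as % inhibition versus uninfected and infected wells.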
# [7] = qHTS Screen of the MIPE 4.0 Collection Against Ewings Sarcoma (TC71) (AID 1259253); note: nearly all actives have a fitted effect of over 40% in size; note: potency is the fitted concentration of half-maximal effect
# Summary of the method: (§1)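 CellTiter-Glo luminescence after 48 h compound exposure (titration) gave viability; percent activity used DMSO-treated cells as no inhibition and medium-only wells as full inhibition. Cells grown in RPMI/5% FBS, dosed 4 h post-seeding.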
# [8] = qHTS Screen of the MIPE 4.0 Collection Against Ewings Sarcoma (EW8) (AID 1259255); note: nearly all actives have a fitted effect of over 35% in size; note: potency is the fitted concentration of half-maximal effect;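 for viability: 100% = DMSO-treated cells and 0% = medium-only wells without cells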
# Summary of the method: as §1
# [9] = qHTS Screen of the MIPE 4.0 Collection Against Ewings Sarcoma (RDES) (AID 1259252); note: nearly all actives have a fitted effect of over 35% in size; note: potency is the fitted concentration of half-maximal effect
# Summary of the method: as §1
# [10] = Cell Proliferation Assay Versus the ED40515 IL2 Independent ATL cell lines (AID 1053194; calls by dose curve); details: ED40515 IL2-independent ATL cells
# Summary of the method: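 CellTiter-Glo luminescence, read after 15 min at RT, gave viability of IL-2-free ED40515 cells (1000/well, RPMI plus 5% FBS) following 48 h drug exposure at 37C. Control wells held DMSO or 9.2 uM bortezomib.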
Structure (SMILES),"growth, % of control [1]",Potency [2],"cell viability, % of control (lower = more cytotoxic) [3]",viability (% of control) [4],Potency [5],Potency [6],Potency [7],Potency [8],Potency [9],Potency [10]
CCC(=O)N[C@H]1CC[C@H](C(=O)N(C)c2ccc(-c3nc4ccccc4o3)cc2)C1,33.6%,3.32 µM (active),198%,92.1%,inactive,inactive,2.35 µM (active),,,
N#Cc1ccc(C(c2ccc(C#N)cc2)n2cncn2)cc1,101%,10.5 µM (active),33%,70.2%,inactive,inactive,,20.9 µM (active),,
Cc1cc(SCc2sc(-c3ccc(C(F)(F)F)cc3)nc2C)ccc1OCC(=O)O,96.6%,26.4 µM (active),101%,114%,inactive,inactive,16.6 µM (active),,inactive,
CC[C@@H](C)[C@H](NC(=O)[C@H](CC1CCCCC1)NC(=O)c1ccno1)C(=O)N1CCC2(CCc3ccccc32)CC1,5.03%,,168%,111%,,inactive,,inactive,,10.5 µM (active)
CCC(C)n1ncn(-c2ccc(N3CCN(c4ccc(OC[C@H]5CO[C@](Cn6cncn6)(c6ccc(Cl)cc6Cl)O5)cc4)CC3)cc2)c1=O (some centres undefined),4.47%,1.32 µM (active),92.6%,93.9%,inactive,inactive,inactive,inactive,,
CCc1cc(Nc2nccc(-c3c(-c4ccc(OC)c(C(=O)Nc5c(F)cccc5F)c4)nc4ccccn34)n2)c(OC)cc1N1CCC(N2CCN(S(C)(=O)=O)CC2)CC1,4.27%,1.66 µM (active),179%,79.3%,inactive,inactive,18.7 µM (active),18.7 µM (active),26.4 µM (active),
Cc1c(CN2CCN(C(=O)C(C)C)CC2)sc2c(N3CCOCC3)nc(-c3cnc(N)nc3)nc12,4.71%,1.66 µM (active),2.32%,3.99%,inactive,inactive,0.148 µM (active),0.105 µM (active),0.0833 µM (active),
NC(=O)C1CCCc2c1[nH]c1ccc(Cl)cc21 (centres undefined),106%,33.2 µM (active),67%,67.2%,inactive,inactive,,inactive,6.62 µM (active),
O=C(O)CCc1ccc(NCc2cccc(Oc3ccccc3)c2)cc1,76.8%,0.0833 µM (active),132%,108%,inactive,inactive,inactive,inactive,,
Cc1c(CCOc2ccc(C(=O)O)cc2)c2cc(Cl)ccc2n1C(c1ccccc1)c1ccccc1,63.5%,23.5 µM (active),222%,96.5%,inactive,inactive,16.6 µM (active),14.8 µM (active),18.7 µM (active),
Cc1cccc(-c2nn(C(=S)Nc3ccccc3)cc2-c2ccnc3ccccc23)n1,99.5%,2.35 µM (active),560%,91.8%,inactive,inactive,,inactive,,
Oc1cccc(-c2nc(N3CCOCC3)c3oc4ncccc4c3n2)c1,5.67% [at 57.5 µM],,8.19% [at 92.2 µM],17.8% [at 92.2 µM],,inactive,0.152 µM (active),0.429 µM (active),0.96 µM (active),1.32 µM (active)
Cc1cc(-c2nnc3n2CCCCC3)c(C)n1-c1ccc(F)cc1,,11.8 µM (active),,,,,,,,
CCOC(=O)C1=C[C@@]2(CC)CCCN3CCc4c(n1c1ccccc41)[C@H]32,,9.5 µM (active),,,,,,,,
COc1cccc2cc(-c3nc(C4CCC(C(=O)O)CC4)n4ncnc(N)c34)[nH]c12 (centres undefined),9.36%,4.18 µM (active),5.49%,21%,inactive,inactive,0.662 µM (active),0.526 µM (active),,
CCN(c1ccccc1)c1cc(NC)[n+](C)c(C)n1,85.9%,18.7 µM (active),138%,119%,inactive,inactive,inactive,inactive,,
Cc1ccnc(NS(=O)(=O)c2ccc(NC(=O)Nc3ccc(S(=O)(=O)Nc4nccc(C)n4)cc3)cc2)n1,9.87%,,75.2%,24.4%,,inactive,,,,6.62 µM (active)
Nc1ncnc2nc(-c3ccc(N4CCOCC4)nc3)cc(-c3cccc(Br)c3)c12,,14.8 µM (active),76%,55.4%,inactive,inactive,20.9 µM (active),33.2 µM (active),,
CNCc1ccc(-c2[nH]c3cc(F)cc4c3c2CCNC4=O)cc1,18.7%,20.9 µM (active),80.5%,15.1%,inactive,inactive,,,,
CCC(C)(C)C(=O)O[C@H]1C[C@@H](C)C=C2C=C[C@H](C)[C@H](CC[C@@H]3C[C@@H](O)CC(=O)O3)[C@H]21,3.36%,3.17 µM (active),26.7%,59.6%,inactive,inactive,11.8 µM (active),18.7 µM (active),23.5 µM (active),
Cc1cc(Nc2nc(N[C@@H](C)c3ncc(F)cn3)ncc2Cl)n[nH]1,10.9%,0.662 µM (active),151%,4.1%,inactive,inactive,10.5 µM (active),26.4 µM (active),,

Structure (SMILES),"growth, % of control [1]",Potency [2],"cell viability, % of control (lower = more cytotoxic) [3]",viability (% of control) [4],Potency [5],Potency [6],Potency [7],Potency [8],Potency [9],Potency [10]
OC[C@H](Cc1ccccc1)Nc1nc(Oc2ccc3c(c2)CCC3)nc2c1ncn2Cc1ccc(-c2ccccc2)cc1,68.3%,,408%,56.2%,inactive,inactive,,,,4.69 µM (active)
Nc1nc2[nH]cc(CCc3ccc(C(=O)N[C@@H](CCC(=O)O)C(=O)O)cc3)c2c(=O)[nH]1,139%,0.0296 µM (active),115%,37.4%,inactive,inactive,0.264 µM (active),,,
CCCn1c(=O)c2[nH]c(C34CC5CC3C[C@@H](C5)C4)nc2n(CCC)c1=O,5.74%,,214%,125%,inactive,inactive,,,,18.7 µM (active)
COc1ccc(-c2ccc3c(N4CCOCC4)nc(N4C[C@@H](C)O[C@@H](C)C4)nc3n2)cc1CO,5.91%,1.48 µM (active),19.2%,12.6%,inactive,inactive,0.833 µM (active),0.662 µM (active),0.526 µM (active),
C[C@]1(c2nc3c(C(N)=O)cccc3[nH]2)CCCN1,88.5%,16.6 µM (active),50.9%,88%,inactive,inactive,inactive,inactive,,
O=C(Nc1ccc(F)c(C(F)(F)F)c1)Nc1nnc(-c2ccncc2)s1,4.4%,0.935 µM (active),131%,101%,inactive,inactive,,,,
CCn1c(-c2nonc2N)nc2cnc(Oc3cccc(NC(=O)c4ccc(OCCN5CCOCC5)cc4)c3)cc21,3.64%,0.59 µM (active),84.4%,33.2%,inactive,inactive,13.2 µM (active),11.8 µM (active),5.9 µM (active),
CS(=O)(=O)Oc1ccc2c(NC(N)=O)c(C(=O)c3ccc(Cl)cc3Cl)oc2c1,13.6%,16.6 µM (active),153%,13.2%,inactive,inactive,14.8 µM (active),23.5 µM (active),11.8 µM (active),
OCCC#Cc1nc(-c2ccc(F)cc2)c(-c2ccncc2)n1CCCc1ccccc1,7.31%,,98.7%,18.4%,inactive,inactive,,,,23.5 µM (active)
O=C(C1CC1)N1CC[C@@H](Cn2c(-c3ccc(-c4ccc5occc5c4)cc3)nc3cnccc32)C1,21.9%,16.6 µM (active),133%,95.4%,inactive,inactive,16.6 µM (active),13.2 µM (active),inactive,
Cc1c(C)c2c(c(C)c1O)CCC(C)(COc1ccc(CC3SC(=O)NC3=O)cc1)O2 (centres undefined),62.4%,,31.1%,91.7%,,inactive,inactive,inactive,inactive,37.2 µM (active)
O=C(C=Cc1ccc(/C=C/C(=O)Nc2ccc(C3=NCCN3)cc2)cc1)Nc1ccc(C2=NCCN2)cc1,54.9%,2.09 µM (active),203%,104%,inactive,inactive,inactive,inactive,inactive,
CNC(=O)c1ccc(C)c(-n2c(C)cc(OCc3ccc(F)cc3F)c(Br)c2=O)c1,93.8%,5.9 µM (active),140%,94.3%,inactive,inactive,,,,
O=C1[C@H](Cc2ccc(O)cc2)N2C(=O)CCN(C(=O)NCc3ccccc3)[C@H]2CN1Cc1cccc2ccccc12,12.1%,8.33 µM (active),6.07%,31.2%,,inactive,2.96 µM (active),2.64 µM (active),,
C[C@@H]1C[C@H]2[C@@H]3CCC4=CC(=O)C=C[C@]4(C)C3(F)[C@@H](O)C[C@]2(C)[C@@]1(O)C(=O)CO (some centres undefined),95.5%,2.64 µM (active),,,,,,,,
O=c1[nH]cnc2[nH]ncc12,,,124%,101%,inactive,inactive,inactive,inactive,inactive,
O=NN(CCCl)C(=O)NCCCl,,,114%,103%,inactive,inactive,inactive,inactive,inactive,
Cc1cc(-c2ccc(CC(=O)Nc3ccc(-c4cccnc4)cc3)cc2)ccn1,63.6%,4.18 µM (active),255%,20.4%,,inactive,16.6 µM (active),18.7 µM (active),20.9 µM (active),
COc1ccc2nc(S(=O)Cc3ncc(C)c(OC)c3C)[nH]c2c1 (centres undefined),84.6%,23.5 µM (active),138%,96.8%,,inactive,,inactive,16.6 µM (active),
CCCC(CCC)C(=O)O,111%,,83.8%,100%,inactive,inactive,inactive,inactive,inactive,
Nc1nc2c(ncn2COCCO)c(=O)[nH]1,99.6%,,126%,34.4%,inactive,inactive,inactive,inactive,inactive,
